Among the data in PubChem BioAssay (NCATS) are activation and Potency values, retold here.

Experiment [1] addresses Cellular tumor antigen p53 (Homo sapiens) (UniProt P04637). Briefly: Primary qHTS for small molecule compounds that upregulate eGFP-tagged delta133p53alpha (in N-terminal) cells. (AID 2060322).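 Also: cells pre-induced with doxycycline then dosed without doxycycline; series mostly up to about 56 µM; 0% = DMSO vehicle and 100% = reference activator; nearly all actives have a fitted effect of over 75% in size.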 As to conditions: NCI-H358 eGFP-delta133p53alpha fluorescence, 24 h; activation: hits give high values. The method, boiled down: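 NCI-H358 cells pre-induced 24 h with 10 ng/ml doxycycline for eGFP-delta133p53alpha, plated dox-free and exposed 24 h at 37C to titrated compounds. Fixed, Hoechst-stained; gated GFP peak intensity by laser scanning cytometry, normalized to DMSO (0%) and 57.5 uM 5-azacytidine (100%).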
In general terms: In qHTS, concentration-response curves come from the screen itself.

The target of experiment [2] is Aldehyde dehydrogenase, mitochondrial (Homo sapiens) (UniProt P05091). Briefly: qHTS for Inhibitors of the Aldehyde Dehydrogenase Family (ALDH2) Primary screen (AID 2061308).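 Also: plate controls were vehicle for no effect and reference inhibitor for full effect; nearly all actives have a fitted effect of over 55% in size.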
In experiment [3] the target is Retinaldehyde dehydrogenase 3 (Homo sapiens) (UniProt P47895). Briefly: qHTS for Inhibitors of the Aldehyde Dehydrogenase Family (ALDH1A3) Validation screen (AID 2061312). Also: nearly all actives have a fitted effect of over 45% in size. Also: potency is read from the fitted curve at half-maximal effect.
Experiment [4] has the same target. Briefly: qHTS for Inhibitors of the Aldehyde Dehydrogenase Family (ALDH1A3) Primary screen (AID 2061315).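 Also: plate controls were DMSO vehicle for no effect and reference inhibitor for full effect.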

Molecules are shown by their SMILES. Where “and” joins values, the source holds several entries; their conditions need not be identical. Identical values can stand only once. Records with an inconclusive call do not appear. Values without a mark were called inactive. Calls of active or inactive are those of the source. Calls follow the shape of the dose curve; as a rule, active = well fitted curve in the direction sought with a large enough effect; inconclusive = small, poorly fitted or top-dose-only effect, or another doubt; inactive = no such curve, though single readings can be large; an effect the other way counts as inactive or inconclusive.

Sequence of Cellular tumor antigen p53 (Homo sapiens) (P04637 whole entry, looked up): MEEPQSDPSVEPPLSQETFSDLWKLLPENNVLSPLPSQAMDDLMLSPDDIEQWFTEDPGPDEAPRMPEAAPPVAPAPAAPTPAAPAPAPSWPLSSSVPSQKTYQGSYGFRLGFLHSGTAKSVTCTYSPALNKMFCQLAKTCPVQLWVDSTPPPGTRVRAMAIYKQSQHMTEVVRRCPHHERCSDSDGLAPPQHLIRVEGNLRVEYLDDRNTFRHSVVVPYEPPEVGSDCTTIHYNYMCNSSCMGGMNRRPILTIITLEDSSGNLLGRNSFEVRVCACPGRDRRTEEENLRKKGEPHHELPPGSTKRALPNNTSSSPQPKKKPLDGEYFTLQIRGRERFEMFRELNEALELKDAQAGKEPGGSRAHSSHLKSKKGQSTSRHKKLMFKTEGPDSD

As to `COC(=O)c1ccc2c(c1)[nH]c1ncnc(NCCCN3CCCCC3)c12`, the activation in experiment [1] is 0.477%. Further, the Potency result in experiment [2] and in experiment [4] was “inactive” throughout. Also, the Potency in experiment [3] was 31.6 µM (active).
For `CC(C)C[C@@H](C(=O)N[C@@H](Cc1ccc(OCc2ccccc2)cc1)C(=O)NC(C)(C)C)N(C)Cc1ccc(C(C)(C)C)cc1`, in experiment [1], the activation was -1.91%. The Potency result in experiment [2], in experiment [3] and in experiment [4] was “inactive” throughout.
As for `Nc1nc2c(ncn2[C@@H]2O[C@H](CO)[C@@H](O)[C@H]2O)c(=O)[nH]1`, the activation in experiment [1] is -1.43%. In addition, the Potency entry in experiment [2], in experiment [3] and in experiment [4] was “inactive” each time.
On to `CC(Cc1cc2c(c(C(N)=O)c1)N(CCCO)CC2)NCCOc1ccccc1OCC(F)(F)F` (centres undefined), for which the activation in experiment [1] was 5.25%. In addition, the Potency entry in experiment [2], in experiment [3] and in experiment [4] was “inactive” in each case.
In the case of `O=C(O)C[C@@H](NC(=O)c1cc(-c2ccc(-c3ccncc3)cc2)cs1)c1ccccc1`, in experiment [1], the activation was -1.43%. The Potency entry in experiment [2], in experiment [3] and in experiment [4] was “inactive” throughout.
Take `COc1cc2nc(N3CCN(C(=O)COc4c(OC)cccc4C(C)C)CC3)nc(N)c2cc1OC`: the activation in experiment [1] was -11%. Further, the Potency entry in experiment [2], in experiment [3] and in experiment [4] was “inactive” each time.
For the compound `CCOC(=O)c1ccc(N(C)c2csc(-c3ccccc3)n2)cc1`, in experiment [1], the activation is 0%. In addition, the Potency result in experiment [2], in experiment [3] and in experiment [4] was “inactive” throughout.
For `CC(C)(C)c1cc(Br)cc([C@H](CC(=O)O)NC(=O)CNC(=O)c2cc(O)cc(NC3=NCC(O)CN3)c2)c1` (some centres undefined), the activation in experiment [1] is -5.25%. Further, the Potency result in experiment [2], in experiment [3] and in experiment [4] was “inactive” throughout.
For the compound `COc1cc(NC(=O)c2cc(C3CC3)on2)c(OC)cc1Cl`, the activation in experiment [1] is -12.4%. Besides, the Potency entry in experiment [2], in experiment [3] and in experiment [4] was “inactive” throughout.
In the case of `Cc1c(C(=O)Nc2ccc(N3CCC(N4CCOCC4)CC3)c(C#N)c2)cnn1-c1ccc(Cl)cc1`, the activation in experiment [1] was 15.8%. Also, the Potency result in experiment [2], in experiment [3] and in experiment [4] was “inactive” each time.
Take `O=c1[nH]cnc2c1ncn2[C@@H]1O[C@H](CO)[C@@H](O)[C@H]1O`: in experiment [1], the activation was -11.7% and 6.21%. Besides, the Potency result in experiment [2], in experiment [3] and in experiment [4] was “inactive” throughout.
For the compound `CC[C@H]1OC(=O)[C@H](C)[C@@H](O[C@H]2C[C@@](C)(OC)[C@@H](O)[C@H](C)O2)[C@H](C)[C@@H](O[C@@H]2O[C@H](C)C[C@H](N(C)C)[C@H]2O)[C@@](C)(O)C[C@@H](C)[C@@H]2N[C@@H](COCCOC)OC([C@H]2C)[C@]1(C)O`, in experiment [1], the activation was 7.16%. For the same compound, the Potency result in experiment [2], in experiment [3] and in experiment [4] was “inactive” throughout.
With `CC(NCCCc1cccc(C(F)(F)F)c1)c1cccc2ccccc12` (centres undefined), the activation in experiment [1] was -2.86%. Besides, the Potency entry in experiment [2], in experiment [3] and in experiment [4] was “inactive” each time.
Turning to `Cc1ccc(-c2c(-c3nn(C)c4ncnc(N5CC[C@H](N6CCCCC6)C5)c34)cnn2C)cc1`, the activation in experiment [1] was 0.477%. For the same compound, the Potency entry in experiment [2], in experiment [3] and in experiment [4] was “inactive” in each case.
On to `COC(=O)N1CCC(n2ncc3c(N4CCOCC4)nc(-c4ccc(NC(=O)NC5CC5)cc4)nc32)CC1`, for which, in experiment [1], the activation is 12.4%. Further, the Potency entry in experiment [2], in experiment [3] and in experiment [4] was “inactive” in each case.
Take `CCN(CC)C(=O)C(c1ccccc1)N1CCN(c2ccc(NC(=O)c3ccccc3-c3cccnc3)cc2F)CC1` (centres undefined): in experiment [1], the activation was -6.21%. Further, the Potency entry in experiment [2], in experiment [3] and in experiment [4] was “inactive” in each case.
On to `O=C(NCCN1CCN(c2cccc3c2OCCO3)CC1)c1ccc(F)cc1`, for which the activation in experiment [1] was -9.07%. The Potency entry in experiment [2], in experiment [3] and in experiment [4] was “inactive” in each case.
On to `C[C@]12CC[C@@H]3c4ccc(OC(=O)c5ccccc5)cc4CC[C@H]3[C@@H]1CC[C@@H]2O`, for which, in experiment [1], the activation is 14.3%. Also, the Potency entry in experiment [2], in experiment [3] and in experiment [4] was “inactive” in each case.
As to `NC(=O)CCCSc1nc(N)nc(-c2c(Cl)cc3c4c(cccc24)COC3)n1`, the activation in experiment [1] was -8.59%. Also, the Potency entry in experiment [2], in experiment [3] and in experiment [4] was “inactive” each time.
Take `CC(C)CCNC(=O)c1ccc2c(c1)nc(Nc1n[nH]c3ccc(-c4ccccc4OC(F)(F)F)cc13)n2C1CCC(O)CC1` (centres undefined): the activation in experiment [1] was 6.21%. For the same compound, the Potency result in experiment [2], in experiment [3] and in experiment [4] was “inactive” each time.
Take `CNc1nc(NCc2ccc(NS(C)(=O)=O)cc2Cl)cc(-c2ccccn2)n1`: in experiment [1], the activation was 7.64%. Besides, the Potency entry in experiment [2], in experiment [3] and in experiment [4] was “inactive” throughout.
As to `Cc1noc(C)c1-c1cc(O)cc(C(O)c2ccccc2)c1` (centres undefined), the activation in experiment [1] is 10.1%. For the same compound, the Potency entry in experiment [2], in experiment [3] and in experiment [4] was “inactive” throughout.
Turning to `Cc1cc(C)c(S(=O)(=O)N(Cc2ccc(-c3cccc(S(C)(=O)=O)c3)cc2)Cc2ccc(C(F)(F)F)o2)c(C)c1`, in experiment [1], the activation is -0.955%. The Potency entry in experiment [2], in experiment [3] and in experiment [4] was “inactive” throughout.
Take `CC(c1ncncc1F)C(O)(Cn1cncn1)c1ccc(F)cc1F` (centres undefined): the activation in experiment [1] is 0.477%. Besides, the Potency entry in experiment [2], in experiment [3] and in experiment [4] was “inactive” each time.
On to `CC(NC(=O)CCc1nc2ccccc2c(=O)[nH]1)c1ccccc1` (centres undefined), for which the activation in experiment [1] is -1.43%. Moreover, the Potency entry in experiment [2], in experiment [3] and in experiment [4] was “inactive” in each case.
For the compound `CCC(COC)n1nnc2c(Nc3ccc(OC)cc3C)nc(C)cc21` (centres undefined), in experiment [1], the activation is -5.25%. The Potency entry in experiment [2], in experiment [3] and in experiment [4] was “inactive” in each case.
